Data published in PubChem BioAssay (NCATS).
Inconclusive results are not listed. Active and inactive are the calls of the source. The call rests on the fitted dose curve; in most records, active means well fitted cell-killing curve with a large enough effect; inconclusive means small, poorly fitted or top-dose-only effect, or effect the other way; inactive means no such curve, though single readings can be large or run the other way.

Columns and labels:
[1] = Quantitative High-Throughput drug screen in 47 multiple myeloma cell lines against the NCATS MIPE library collection: FR4_PLB cell viability assay (AID 1918924; further: nearly all actives have a fitted effect of over 35% in size)
Procedure, shortened: (§1)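 Primary qHTS used for cherry-picking: cells at 500/well, library compounds for 48 h (37C, 5% CO2), luminescent ATP assay.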

[2] = Quantitative High-Throughput drug screen in 47 multiple myeloma cell lines against the NCATS MIPE library collection: AMO1_DSMZ cell viability assay (AID 1918927; further: nearly all actives have a fitted effect of over 30% in size)
Procedure, shortened: (§2)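 qHTS of the MIPE 4.0 collection: 500 myeloma cells/well, 48 h drug exposure at 37C in 5% CO2, then CellTiter-Glo for 5 min at room temperature before luminescence reading.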

[3] = Quantitative High-Throughput drug screen in 47 multiple myeloma cell lines against the NCATS MIPE library collection: ARD_JJKsccE7 cell viability assay (AID 1918929)
Procedure, shortened: as §2

[4] = Quantitative High-Throughput drug screen in 47 multiple myeloma cell lines against the NCATS MIPE library collection: Karpas620_DSMZ cell viability assay (AID 1918959); further: nearly all actives have a fitted effect of over 30% in size
Procedure, shortened: as §1

[5] = Quantitative High-Throughput drug screen in 47 multiple myeloma cell lines against the NCATS MIPE library collection: KMM1_JCRB cell viability assay (AID 1918960); further: nearly all actives have a fitted effect of over 30% in size
Procedure, shortened: (§3)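 Myeloma cells, 500 per well, were exposed to MIPE 4.0 drugs by pin transfer for 48 h at 37 °C, 5% CO2. Viability was read as ATP luminescence with CellTiter-Glo, normalised to DMSO-only (100%) and medium-only (0%) wells.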

[6] = Quantitative High-Throughput drug screen in 47 multiple myeloma cell lines against the NCATS MIPE library collection: Delta47_JCRB cell viability assay (AID 1918925; further: nearly all actives have a fitted effect of over 45% in size)
Procedure, shortened: as §2

[7] = Quantitative High-Throughput drug screen in 47 multiple myeloma cell lines against the NCATS MIPE library collection: EJM_DSMZ cell viability assay (AID 1918926; further: nearly all actives have a fitted effect of over 30% in size)
Procedure, shortened: as §2

[8] = Quantitative High-Throughput drug screen in 47 multiple myeloma cell lines against the NCATS MIPE library collection: ARP1_JJKsccF8 cell viability assay (AID 1918928; further: nearly all actives have a fitted effect of over 40% in size)
Procedure, shortened: as §3

[9] = Quantitative High-Throughput drug screen in 47 multiple myeloma cell lines against the NCATS MIPE library collection: Karpas417_ECACC cell viability assay (AID 1918961); conditions: Karpas417 myeloma viability, CellTiter-Glo ATP luminescence, 48 h; viability (% of DMSO): at 45.8 µM (top of the series)
Procedure, shortened: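 We plated 500 myeloma cells per well, pinned in MIPE 4.0 compounds, and incubated for 48 hours at 37C. ATP was then quantified with CellTiter-Glo, with DMSO and media-only wells defining 100% and 0%.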

[10] = Quantitative High-Throughput drug screen in 47 multiple myeloma cell lines against the NCATS MIPE library collection: KHM11_PLB cell viability assay (AID 1918962); further: nearly all actives have a fitted effect of over 35% in size
Procedure, shortened: as §1

Measured: Potency
Potency means the concentration at half of the fitted maximal effect.

CCCCCN(CCC12CC3CC(CC(C3)C1)C2)C(=O)NCCCc1ccncc1
active: [1] 18700 nM | [2] 14800 nM | [3] 11800 nM | [4] 2960 nM
inactive: [5]

Cc1cc(Nc2cc(CN3CCOCC3)c3nc(C)c(Cc4ccc(Cl)cc4F)n3n2)n[nH]1
active: [6] 10500 nM | [7] 16600 nM | [2] 526 nM | [8] 13200 nM

COc1cc(-c2nn(C3CCC(N4CCN(C(C)=O)CC4)CC3)c3ncnc(N)c23)ccc1NC(=O)c1cc2ccccc2n1C (configuration not stated)
inactive: [9]
active: [1] 5260 nM | [7] 20900 nM | [2] 590 nM | [3] 372 nM | [5] 372 nM

C=CC(=O)Nc1cccc(Oc2nc(Nc3ccc(N4CCN(C)CC4)cc3)ncc2Cl)c1
active: [6] 1870 nM | [7] 23500 nM | [2] 5260 nM | [8] 13200 nM | [3] 16600 nM | [5] 9350 nM | [10] 16600 nM

CN1CC[C@@H](c2c(O)cc(O)c3c(=O)cc(-c4ccccc4Cl)oc23)[C@@H](O)C1
active: [6] 66.2 nM | [7] 74.3 nM | [2] 26.4 nM | [8] 83.3 nM | [3] 46.9 nM | [4] 93.5 nM | [5] 59 nM | [9] 18.7 nM | [10] 23.5 nM

Cc1cc(Nc2nc(N[C@@H](C)c3ccc(F)cc3)c(C#N)cc2F)n[nH]1
active: [6] 2960 nM | [7] 16600 nM | [2] 235 nM | [8] 1050 nM | [3] 332 nM | [5] 1870 nM | [9] 209 nM | [10] 8330 nM

COC(=O)c1ccc2c(C(=Nc3ccc(N(C)C(=O)CN4CCN(C)CC4)cc3)c3ccccc3)c(O)[nH]c2c1
active: [6] 6620 nM | [7] 3720 nM | [2] 4690 nM | [8] 23500 nM | [5] 1660 nM | [9] 187 nM | [10] 26400 nM

CC(C)c1noc(N2CCC(COc3ccc(-c4ccc(S(C)(=O)=O)cc4)nc3)CC2)n1
active: [1] 6620 nM
inactive: [2] | [3] | [4] | [9]

Cn1c(=O)n(-c2ccc(C(C)(C)C#N)cc2)c2c3cc(-c4cnc5ccccc5c4)ccc3ncc21
active: [1] 9.3 nM | [8] 18.7 nM

COc1ccc2c(c1)CC[C@@H](CN(C)CC(=O)O)[C@H]2c1ccccc1
active: [1] 1050 nM | [2] 590 nM | [8] 3320 nM | [3] 1320 nM | [10] 662 nM

CC=CC1=C(C(=O)O)N2C(=O)[C@H](NC(=O)[C@H](N)c3ccc(O)cc3)[C@@H]2SC1
inactive: [6] | [7] | [8] | [5] | [9]
active: [2] 8330 nM | [4] 14800 nM

CS(=O)(=O)c1ccc(-c2cnc(N)c(C(=O)Nc3ccccc3)n2)cc1
active: [1] 18700 nM
inactive: [3]

CC[C@@H]1C(=O)N(C)c2cnc(Nc3ccc(C(=O)NC4CCN(C)CC4)cc3OC)nc2N1C1CCCC1
active: [1] 23.5 nM | [8] 37.2 nM | [3] 29.6 nM | [5] 23.5 nM | [9] 1870 nM

OCCCNc1cc(-c2ccnc(Nc3cccc(Cl)c3)n2)ccn1
active: [6] 26.4 nM | [2] 74.3 nM | [8] 105 nM | [3] 74.3 nM | [4] 66.2 nM | [5] 52.6 nM | [9] 46.9 nM | [10] 18.7 nM

Cc1ccc(CN2CCNCC2)cc1NC(=O)CNc1ccc(F)c(F)c1
active: [7] 3320 nM
inactive: [6] | [3] | [5]

CC(C)C[C@H](NC(=O)CNC(=O)c1cc(Cl)ccc1Cl)B(O)O
active: [6] 46.9 nM | [7] 148 nM | [8] 59 nM | [3] 74.3 nM | [4] 118 nM | [9] 41.8 nM | [10] 46.9 nM

CC(C)c1cc(-c2n[nH]c(=O)n2-c2ccc3c(ccn3C)c2)c(O)cc1O
active: [6] 33.2 nM | [2] 29.6 nM | [8] 29.6 nM | [3] 16.6 nM | [9] 16.6 nM

NC(=O)c1c(OCc2c(F)cc(Br)cc2F)nsc1NC(=O)NCCCCN1CCCC1
inactive: [3] | [4] | [9]
active: [6] 7430 nM | [7] 20900 nM | [10] 9350 nM

CC(C)(C)OC(=O)Nc1ccc(-c2cc(C(=O)NCCCCCCC(=O)NO)no2)cc1
active: [6] 833 nM | [7] 3720 nM | [8] 743 nM | [3] 935 nM | [4] 2350 nM | [10] 5900 nM

NCC(=O)Nc1ccc(-n2nc(C(F)(F)F)cc2-c2ccc3c(ccc4ccccc43)c2)cc1
active: [6] 18700 nM | [7] 23500 nM | [2] 66.2 nM | [3] 148 nM | [5] 5260 nM | [10] 26400 nM
inactive: [4]

CNC(=O)c1ccc(N2C(=S)N(c3cnc(C#N)c(C(F)(F)F)c3)C(=O)C23CCC3)cc1F
active: [6] 743 nM | [7] 166 nM | [2] 332 nM | [3] 2090 nM | [4] 2350 nM | [5] 2090 nM | [9] 1050 nM | [10] 2090 nM

Cc1[nH]c2ccccc2c1CCNCc1ccc(C=CC(=O)NO)cc1
active: [6] 52.6 nM | [7] 148 nM | [8] 41.8 nM | [5] 52.6 nM | [10] 148 nM

CCOC(=O)C1=C(C)NC2=C(C(=O)CC(C)(C)C2)C1c1ccc(-c2ccccc2)cc1 (configuration not stated)
active: [6] 14800 nM | [8] 23500 nM

COC(=O)C[C@](O)(CCCC(C)(C)O)C(=O)O[C@@H]1C(OC)=C[C@]23CCCN2CCc2cc4c(cc2[C@H]13)OCO4
inactive: [6] | [7] | [5] | [9] | [10]

C#Cc1cccc(Nc2ncnc3cc(OC)c(OCCCCCCC(=O)NO)cc23)c1
active: [6] 66.2 nM | [2] 52.6 nM | [8] 118 nM | [3] 74.3 nM | [4] 74.3 nM | [5] 52.6 nM | [10] 372 nM

Cc1c(CN2CCN(S(C)(=O)=O)CC2)sc2c(N3CCOCC3)nc(-c3cnc(N)nc3)nc12
active: [6] 10.5 nM | [7] 105 nM | [8] 8.3 nM | [4] 66.2 nM | [10] 33.2 nM

C[C@@H]1COC(Nc2ccc3ncnc(Nc4ccc(OCc5nccs5)c(Cl)c4)c3c2)=N1
active: [6] 2640 nM | [7] 1050 nM | [2] 4690 nM | [3] 4180 nM | [5] 10500 nM | [10] 16600 nM

C[C@@]12O[C@@H](C[C@]1(O)CO)n1c3ccccc3c3c4c(c5c6ccccc6n2c5c31)CNC4=O
active: [6] 418 nM | [7] 2960 nM | [8] 662 nM | [5] 526 nM | [10] 66.2 nM

CC(C)c1ccccc1Cc1cc(C(=O)Nc2ccc(S(=O)(=O)c3ccccc3C(C)(C)C)cc2)c(O)c(O)c1O
inactive: [2] | [3] | [4] | [5]
active: [6] 7430 nM | [8] 14800 nM | [10] 7430 nM

COc1cc2c(Oc3ccc(-c4cnc(Nc5ccc(F)cc5)n(C)c4=O)cc3F)ccnc2cc1OCCCN1CCOCC1
active: [6] 935 nM | [2] 2350 nM | [8] 8330 nM | [4] 2960 nM | [5] 1870 nM | [10] 8330 nM

CC=C1NC(=O)[C@H]2CSSCCC=C[C@H](CC(=O)N[C@H](C(C)C)C(=O)N2)OC(=O)[C@H](C(C)C)NC1=O
active: [6] 16.6 nM | [7] 29.6 nM | [8] 26.4 nM | [3] 11.8 nM | [4] 26.4 nM | [5] 7.4 nM | [10] 16.6 nM

CCNC(=O)Nc1ccc2ncc(Nc3ccc(C)cc3)nc2n1
active: [6] 3320 nM | [2] 2350 nM | [3] 3720 nM | [4] 1870 nM | [5] 2640 nM | [9] 59 nM | [10] 3720 nM

Cn1cc(-c2ccncc2)c(-c2ccc(OCc3ccc4ccccc4n3)cc2)n1
active: [6] 2640 nM | [2] 3320 nM | [3] 6620 nM | [4] 4690 nM | [5] 8330 nM

COc1cccc(-c2ccc(NC(=O)C3=C(C(=O)O)CCC3)c(F)c2)c1
active: [2] 6620 nM | [8] 16600 nM
inactive: [6] | [10]

CN1CCN(c2cc(C(=O)Nc3ccc4c(c3)-c3c(c(C(N)=O)nn3-c3ccc(F)cc3)CC4)c(Cl)cn2)CC1
active: [6] 935 nM | [7] 833 nM | [2] 7430 nM | [3] 16600 nM | [4] 23500 nM | [5] 20900 nM | [10] 5900 nM

CN1CCN(c2ccc3nc(-c4c(N)c5c(F)cccc5[nH]c4=O)[nH]c3c2)CC1
active: [6] 2350 nM | [7] 18700 nM | [8] 20900 nM | [3] 14800 nM | [4] 8330 nM | [9] 8330 nM | [10] 2090 nM

O=C(NCCCNc1nc(Nc2cccc(NC(=O)N3CCCC3)c2)ncc1I)c1cccs1
inactive: [4] | [5]
active: [6] 4690 nM | [7] 14800 nM | [8] 16600 nM | [10] 1320 nM

CC1(C)CC(=O)c2c(C(F)(F)F)nn(-c3ccc(C(N)=O)c(NC4CCC(OC(=O)CN)CC4)c3)c2C1 (configuration not stated)
active: [6] 166 nM | [8] 235 nM | [3] 93.5 nM | [4] 264 nM | [5] 132 nM

OCc1ccc(-c2ccc(-c3ccc(CO)s3)o2)s1
active: [6] 20900 nM | [7] 11800 nM | [10] 6620 nM
inactive: [3] | [5]

CC(C)=CCCC(C)=CCCC(C)=CCSc1ccccc1C(=O)O
active: [6] 2350 nM | [2] 4180 nM | [8] 1180 nM | [5] 187 nM | [9] 235 nM | [10] 1180 nM

Cc1ccc(NC(=O)C2(c3ccc4c(c3)OC(F)(F)O4)CC2)nc1-c1cccc(C(=O)O)c1
active: [6] 52.6 nM | [7] 83.3 nM | [2] 52.6 nM | [3] 46.9 nM | [5] 59 nM | [9] 46.9 nM | [10] 66.2 nM
